Source: PubChem
pPAFAH inh: inhibitors of human plasma PAF acetylhydrolase (pPAFAH) | 330,000 tested, 1.5% active | Q13093 | inhibition, % at 3.39 µM | recombinant pPAFAH, FP-rhodamine probe fluorescence polarization | AID 463082;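 active = inhibition above the mean inhibition across the screen plus 3 SD, cut at about 25% in these data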;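 also: inhibitors block binding of the rhodamine activity-based probe so polarization drops; 0% = enzyme with DMSO and 100% = wells lacking pPAFAH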
Fam108B inh: Fam108B inhibition, counter-screen for RBBP9 inhibitors. inhibition, % at 9.51 µM. recombinant Fam108B, FP-Rh probe fluorescence polarization. 300,000 tested, 0.33% active. AID 1947;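 active = inhibition above the screen mean inhibition plus 3 SD, computed separately per campaign, cut at about 18% in these data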;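 also: inhibitors lower polarization as less probe binds the enzyme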
PAFAH2 FP inh: PAFAH2 (human) inhibition; recombinant PAFAH2, FP-rhodamine activity probe, fluorescence polarization; AID 492956; Q99487; 340,000 tested, 0.99% active; inhibition, % at 3.39 µM;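 active = inhibition above the mean over all tested compounds plus 3 SD, cut at about 30% in these data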;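 also: inhibitors block probe labeling of enzyme so polarization drops; 0% = enzyme with DMSO and 100% = wells lacking PAFAH2 protein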
PME-1 primary: PME-1 (human) inhibition. recombinant PME-1, FP-Rh probe fluorescence polarization. 320,000 tested, 0.53% active. inhibition, % at 5.9 µM. Q9Y570. AID 2130;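 active = inhibition above the campaign mean of all compounds plus 3 SD, cut at about 26% in these data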;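 also: competitive labeling of PME-1 active site by serine hydrolase directed probe; 0% = PME-1 with DMSO and 100% = wells lacking PME-1 enzyme; inhibitors block probe labeling so polarization falls and inhibition rises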
PAFAH1B2 inh: inhibitors of human PAFAH1B2; recombinant PAFAH1B2, FP-rhodamine activity probe, fluorescence polarization; inhibition, % at 3.39 µM; AID 492953; 340,000 tested, 1.2% active; P68402;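 active = inhibition above the mean of all tested compounds plus 3 SD, cut at about 24% in these data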;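 also: 0% = enzyme with DMSO and 100% = wells lacking PAFAH1B2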
Target sequence (P68402 whole entry, looked up): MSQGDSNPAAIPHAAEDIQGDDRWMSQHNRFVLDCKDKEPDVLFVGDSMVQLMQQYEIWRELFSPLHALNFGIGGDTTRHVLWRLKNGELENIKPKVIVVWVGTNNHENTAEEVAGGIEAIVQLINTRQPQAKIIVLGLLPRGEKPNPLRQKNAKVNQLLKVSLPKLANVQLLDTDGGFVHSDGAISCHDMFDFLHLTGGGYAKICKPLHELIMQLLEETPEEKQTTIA
PAFAH1B3 FP inh: inhibitors of human PAFAH1B3; Q15102; inhibition, % at 3.39 µM; AID 492972; 340,000 tested, 0.28% active; recombinant PAFAH1B3, FP-rhodamine probe, fluorescence polarization;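 active = inhibition above the screen-wide average of all tested compounds plus 3 SD, cut at about 25% in these data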;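 also: 0% = enzyme with DMSO only and 100% = wells lacking PAFAH1B3 protein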
Target sequence (Q15102 whole entry, looked up): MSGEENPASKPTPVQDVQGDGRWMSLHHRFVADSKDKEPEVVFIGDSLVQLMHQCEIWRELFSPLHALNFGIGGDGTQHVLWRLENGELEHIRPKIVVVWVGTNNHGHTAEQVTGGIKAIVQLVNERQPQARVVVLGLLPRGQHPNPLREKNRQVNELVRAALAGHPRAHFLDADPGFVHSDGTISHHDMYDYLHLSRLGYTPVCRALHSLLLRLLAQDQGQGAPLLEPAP
pPAFAH confirm: pPAFAH (human) inhibition, confirmed | shares compounds with pPAFAH inh | recombinant pPAFAH, FP-Rh probe fluorescence polarization | inhibition, % at 3.39 µM | 2,300 tested, 72% active | AID 463230;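 active = mean inhibition of the triplicate above the hit cutoff set for the earlier primary screen, cut at about 25% in these data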;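 also: 0% = enzyme with DMSO and 100% = wells lacking pPAFAH enzyme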
The depositor's hits bear a star; nt = no result given. The list is not random: actives were taken first. Their share in the collection is about 2.8%.

SMILES | pPAFAH inh | Fam108B inh | PAFAH2 FP inh | PME-1 primary | PAFAH1B2 inh | PAFAH1B3 FP inh | pPAFAH confirm
Oc1c(Cl)cc(Cl)cc1/C=N/NC(=S)NC1CC2C=CC1C2 (centres undefined) | 36.0* | 13.6 | 68.4* | 10.7 | 21.1 | 25.9* | 34.0*
COc1ccc(CC(=O)NC(C)c2nnc(SCC(=O)Nc3cc(C)ccc3OC)n2C)cc1 (centres undefined) | -3.9 | 2.9 | -9.8 | 3.1 | 0.5 | -2.3 | nt
COc1ccc(Br)cc1/C=c1\sc2nc(-c3ccco3)nn2c1=O | 44.2* | -6.5 | 0.0 | -17.4 | -6.2 | -5.1 | 20.0
Cc1oc(-c2ccc(Cl)cc2)cc1-c1nn2c(-c3ccoc3C)nnc2s1 | 53.2* | -1.5 | 28.0 | -5.6 | 3.4 | -0.7 | 43.4*
O=C(c1ccccc1)c1ccc2nc(-c3ccco3)c(-c3ccco3)nc2c1 | 58.2* | 9.2 | 31.1* | -5.6 | 6.4 | 32.2* | 43.3*
CCn1c2ccccc2c2cc(NC(=O)c3ccc(Br)o3)ccc21 | 42.4* | -1.1 | 7.5 | 10.5 | 0.5 | 2.6 | 17.5
O=c1c(-c2c(O)cc(O)c3c(=O)cc(-c4ccc(O)cc4)oc23)c(-c2ccc(O)cc2)oc2cc(O)cc(O)c12 | 66.0* | 7.6 | 21.4 | -8.4 | 17.0 | 43.9* | 68.4*
S=C(NNc1ccnc2cc(Cl)ccc12)Nc1ccc(Cl)cc1Cl | 4.6 | 7.3 | 6.8 | 25.1 | 0.1 | 5.3 | nt
Cc1cccc(C(=O)NC2CCN(S(=O)(=O)c3ccc(F)cc3)CC2)c1 | -4.0 | -3.8 | -2.9 | -5.4 | 4.3 | 10.6 | nt
COc1cc(OC)cc(-c2c(-c3cccs3)c3cc(-c4ccc(OCc5ccccc5)cc4)ccc3n2C)c1 | 45.3* | nt | 0.7 | nt | -2.6 | 0.0 | 3.6
Cc1ccccc1Cn1c(=O)n(C)c(=O)c2sccc21 | 1.6 | 1.7 | 1.0 | 1.3 | 0.1 | -0.9 | nt
Cc1ccc(CNC(=O)CSc2nc(=O)n3cccc(C)c3n2)cc1 | 8.9 | 2.8 | 3.3 | -3.5 | 3.6 | 3.7 | nt
Cc1ccc(S(=O)(=O)N2[C@@H](c3ccc(C(C)(C)C)cc3)C(C(=O)O)=CC[C@H]2c2ccc(Cl)cc2)cc1 | 37.4* | nt | -2.0 | nt | 89.6* | -5.6 | 54.1*
COc1cc(CCc2ccccc2)c(C(=O)O)c(O)c1C/C=C(/C)CCC=C(C)C | 71.6* | nt | 18.0 | nt | 22.6 | 9.9 | 58.7*
O=C(O)c1ccc(-c2ccc(/C=N/Nc3ccc([N+](=O)[O-])cc3)o2)cc1 | 46.7* | 14.5 | 10.4 | 46.5* | 5.9 | 10.4 | 38.5*
COc1cc(NC(=O)CSc2nc3ccccc3cc2C)c(C(=O)O)cc1OC | 12.5 | 4.6 | 4.3 | 0.1 | 12.3 | 4.7 | nt
CN(C)C1(CNC(=O)c2cccc(S(=O)(=O)Nc3ccc(Br)cc3)c2)CCCCC1 | 42.8* | 1.6 | -2.8 | 1.3 | 3.8 | -2.0 | 42.1*
Oc1ccc(-c2csc(Nc3cccc4ccccc34)n2)cc1O | 72.4* | 2.4 | 15.8 | 8.8 | 2.1 | 7.2 | 66.2*
CC(C)NC(=O)CSc1ccccc1C(=O)N1CCN(S(=O)(=O)Cc2ccccc2)CC1 | nt | nt | -10.5 | nt | -1.4 | 6.8 | nt
CCNc1cc(O)ccc1C | 74.6* | nt | 26.2 | 30.6* | 14.1 | 14.9 | 11.8
O=C(COC(=O)c1c2c(nc3ccccc13)/C(=C/c1cccc([N+](=O)[O-])c1)CCC2)NC1CCS(=O)(=O)C1 (centres undefined) | 37.6* | -4.8 | -14.9 | -14.8 | -2.4 | -8.4 | 43.9*
CCCC1=Nc2cc(C(=O)NCCCN3CCN(C)CC3)ccc2Sc2ccccc21 | 34.5* | -3.5 | -4.4 | -5.5 | 3.2 | 5.8 | 6.0
O=S(=O)(c1ccccc1)N(CC(O)COc1ccccc1)c1ccccc1 (centres undefined) | -3.7 | -0.4 | 8.7 | 1.4 | 8.5 | 5.9 | nt
CC(C)(C)OC(=O)N[C@@H](Cc1ccccc1)C(=O)N[C@@H](CO)[C@H](O)[C@@H]1C[C@@H]1C(=O)NC1CCCCC1 | -1.0 | nt | -2.6 | nt | 1.9 | 2.5 | nt
C[C@@H](NC(=O)c1nc[nH]c1C(=O)N[C@@H](CCCCNC(=O)OC(C)(C)C)C(=O)OC(C)(C)C)c1ccccc1 | 35.5* | -2.0 | -0.9 | 2.5 | 6.8 | 8.4 | 30.2*
SMILES | pPAFAH inh | Fam108B inh | PAFAH2 FP inh | PME-1 primary | PAFAH1B2 inh | PAFAH1B3 FP inh | pPAFAH confirm
CCOc1ccc(CNC2CCCCCCC2)cc1OC | 3.1 | -1.3 | 6.7 | -7.0 | 3.7 | 6.1 | nt
CCOC(=O)N1CCN(S(=O)(=O)c2ccc(C(=O)NNc3nc4ccc(Cl)cc4s3)cc2)CC1 | 38.5* | -1.4 | 9.9 | -2.7 | 0.0 | 1.3 | 38.5*
CC(C)=CCc1cc2c(=O)c3c(O)c4c(cc3oc2c(O)c1O)OC(C)C4(C)C (centres undefined) | 67.2* | -2.5 | nt | 29.7* | nt | nt | 85.7*
Oc1ccc(-c2csc(Nc3ccccn3)n2)cc1O | 40.5* | 3.0 | 11.4 | -0.3 | 4.5 | 21.4 | 31.8*
FC(F)(F)c1ccc(CSc2nccn2-c2ccccc2)cc1 | 4.5 | 4.3 | -1.6 | 0.8 | 11.4 | 1.7 | nt
Cc1ccc(NC(=S)N(CCN(C)C)C(C)c2ccco2)cc1C (centres undefined) | 37.5* | -0.7 | 7.8 | -1.3 | 0.2 | 4.2 | 1.8
Cc1ccc(S(=O)(=O)N(C)c2ccc(OCC(=O)Nc3cccc(-n4cnnn4)c3C)cc2)cc1 | 0.7 | -4.1 | 3.8 | 22.1 | -2.6 | 4.3 | nt
COP(=O)(OC)c1nc(-c2cccc3ccccc23)oc1NCCc1ccccc1 | 38.3* | 2.2 | 4.2 | 4.3 | 2.6 | 8.4 | 31.3*
Cc1ccc(C(=O)NCC(=O)N2CCC(Cc3ccccc3)CC2)cc1 | -2.0 | -2.1 | -0.7 | -7.8 | 4.3 | 7.4 | nt
C=C1CCN([C@H](C(=O)NCc2ccccc2)C(C)C)S(=O)(=O)c2ccccc21 | 2.0 | 0.0 | 13.6 | 1.4 | -2.2 | 8.1 | nt
Cc1cccc(NC(=O)CSc2nnc(-c3ccco3)c(-c3ccco3)n2)c1C | 34.6* | 8.8 | 41.2* | 0.0 | 12.3 | 5.4 | 21.5
CC(=O)N1c2ccc(S(=O)(=O)N3CCCC(C(=O)NCc4ccccc4)C3)cc2CC1C (centres undefined) | -3.9 | -5.1 | 14.9 | -1.0 | 2.1 | -4.1 | nt
CC(C)(C)c1ccc(OCc2ccc(C(=O)N/N=C/c3ccc(O)c(O)c3)cc2)cc1 | 43.0* | 26.9* | 2.0 | 16.5 | -8.0 | 16.6 | 73.8*
O=C(Nc1cccc(S(=O)(=O)Nc2ccc(Cl)cc2)c1)c1ccc(Cl)nc1 | 40.5* | -12.9 | -16.5 | -9.9 | -0.6 | -14.7 | 34.4*
CC(C)(C)N=Cc1c(O)ccc2oc3c(c12)CCCC3 | 2.1 | 3.0 | 10.9 | 3.5 | 4.0 | 7.5 | nt
C/C(=N\NC(=O)c1cc2ccccc2cc1O)c1ccccn1 | 47.6* | 3.7 | 0.8 | 18.6 | 4.8 | 8.7 | -2.3
COc1cc(NC(=O)c2ccc(N3CC4CC(C3)c3cccc(=O)n3C4)c(NC(=O)c3ccncc3)c2)cc(OC)c1OC (centres undefined) | 8.2 | 1.9 | 0.8 | -2.9 | -0.1 | 5.9 | nt
O=C(Nc1cccc(C(F)(F)F)c1)Nn1cnnc1 | nt | nt | -2.5 | nt | -1.8 | -2.5 | nt
